# Assay results reported in ChEMBL document CHEMBL1961873, “Compounds: GSK PKIS; Assays: Nanosyn kinase panel” (2012).
# Legend:
# [1] = target: T1, Inhibitor of nuclear factor kappa-B kinase subunit epsilon (Homo sapiens) (UniProt Q14164); conditions: at 1 µM;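 further: reported values are averaged percent inhibition figures against human IKKε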
# T1 sequence (whole entry): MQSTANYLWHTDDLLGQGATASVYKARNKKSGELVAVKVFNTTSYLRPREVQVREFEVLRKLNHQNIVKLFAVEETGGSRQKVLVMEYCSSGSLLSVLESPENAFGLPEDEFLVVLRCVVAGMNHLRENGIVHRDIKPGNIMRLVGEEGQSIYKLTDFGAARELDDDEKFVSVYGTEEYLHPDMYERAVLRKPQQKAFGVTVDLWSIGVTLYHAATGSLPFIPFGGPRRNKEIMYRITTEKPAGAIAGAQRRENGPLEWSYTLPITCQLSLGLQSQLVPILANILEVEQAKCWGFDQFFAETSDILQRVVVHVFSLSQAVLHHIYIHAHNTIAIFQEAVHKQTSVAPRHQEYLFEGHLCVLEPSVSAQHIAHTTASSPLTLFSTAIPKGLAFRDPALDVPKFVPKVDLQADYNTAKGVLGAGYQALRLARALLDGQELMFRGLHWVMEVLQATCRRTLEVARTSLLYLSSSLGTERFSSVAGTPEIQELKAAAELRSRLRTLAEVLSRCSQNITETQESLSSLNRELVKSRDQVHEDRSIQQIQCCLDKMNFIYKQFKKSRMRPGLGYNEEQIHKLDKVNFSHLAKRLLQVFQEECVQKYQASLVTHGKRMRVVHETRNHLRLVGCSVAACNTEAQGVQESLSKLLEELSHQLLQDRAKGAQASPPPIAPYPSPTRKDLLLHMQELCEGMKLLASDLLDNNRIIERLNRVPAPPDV
# [2] = target: T2, Serine/threonine-protein kinase Nek1 (Homo sapiens) (UniProt Q96PY6); conditions: at 0.1 µM
# T2 sequence (whole entry): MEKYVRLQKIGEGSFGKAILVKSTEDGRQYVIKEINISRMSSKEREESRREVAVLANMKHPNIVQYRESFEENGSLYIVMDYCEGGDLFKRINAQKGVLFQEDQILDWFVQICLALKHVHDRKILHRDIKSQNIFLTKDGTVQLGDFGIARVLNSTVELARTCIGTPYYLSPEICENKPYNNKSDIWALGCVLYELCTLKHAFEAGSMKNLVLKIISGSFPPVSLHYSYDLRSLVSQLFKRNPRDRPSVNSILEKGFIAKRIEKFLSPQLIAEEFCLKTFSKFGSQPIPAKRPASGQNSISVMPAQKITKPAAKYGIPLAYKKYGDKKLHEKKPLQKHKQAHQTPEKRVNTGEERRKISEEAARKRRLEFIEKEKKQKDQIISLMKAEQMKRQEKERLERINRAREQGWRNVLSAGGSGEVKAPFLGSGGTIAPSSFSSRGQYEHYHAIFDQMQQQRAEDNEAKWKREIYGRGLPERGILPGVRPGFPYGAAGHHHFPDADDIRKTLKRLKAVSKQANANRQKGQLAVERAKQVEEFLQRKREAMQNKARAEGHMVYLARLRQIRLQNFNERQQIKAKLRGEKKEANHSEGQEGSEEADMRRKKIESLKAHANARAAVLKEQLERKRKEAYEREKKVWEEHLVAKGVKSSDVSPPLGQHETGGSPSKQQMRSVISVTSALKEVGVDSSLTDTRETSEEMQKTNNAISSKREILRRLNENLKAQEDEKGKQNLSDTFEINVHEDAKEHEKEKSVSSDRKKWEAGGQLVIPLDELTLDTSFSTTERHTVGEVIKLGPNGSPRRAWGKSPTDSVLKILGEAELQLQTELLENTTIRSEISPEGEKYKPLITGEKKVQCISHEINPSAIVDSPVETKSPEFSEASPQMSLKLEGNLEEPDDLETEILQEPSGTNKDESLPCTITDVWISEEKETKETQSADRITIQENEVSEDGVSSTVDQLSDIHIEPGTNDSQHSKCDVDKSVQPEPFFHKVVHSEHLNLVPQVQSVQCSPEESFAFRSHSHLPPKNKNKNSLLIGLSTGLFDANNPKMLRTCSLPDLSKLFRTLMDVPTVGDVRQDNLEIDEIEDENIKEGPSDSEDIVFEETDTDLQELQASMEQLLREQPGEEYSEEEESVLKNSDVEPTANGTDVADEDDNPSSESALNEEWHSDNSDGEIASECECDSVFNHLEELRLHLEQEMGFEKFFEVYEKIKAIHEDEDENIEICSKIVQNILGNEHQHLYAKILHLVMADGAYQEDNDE
# [3] = target: T2, Serine/threonine-protein kinase Nek1 (Homo sapiens); conditions: at 1 µM
# [4] = target: T3, Serine/threonine-protein kinase Nek2 (Homo sapiens) (UniProt P51955); conditions: at 0.1 µM
# T3 sequence (whole entry): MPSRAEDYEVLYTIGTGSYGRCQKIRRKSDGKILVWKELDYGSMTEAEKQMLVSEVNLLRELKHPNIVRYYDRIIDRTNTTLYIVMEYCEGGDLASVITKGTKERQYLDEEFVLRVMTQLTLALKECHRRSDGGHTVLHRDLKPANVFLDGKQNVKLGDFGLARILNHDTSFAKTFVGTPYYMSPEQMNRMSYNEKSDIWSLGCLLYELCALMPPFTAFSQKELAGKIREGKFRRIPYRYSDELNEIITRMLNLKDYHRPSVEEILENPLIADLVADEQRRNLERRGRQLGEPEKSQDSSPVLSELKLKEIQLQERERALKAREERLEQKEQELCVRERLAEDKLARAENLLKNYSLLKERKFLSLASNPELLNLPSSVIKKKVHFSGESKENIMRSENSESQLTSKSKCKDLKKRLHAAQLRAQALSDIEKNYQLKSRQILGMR
# [5] = target: T3, Serine/threonine-protein kinase Nek2 (Homo sapiens); conditions: at 1 µM
# [6] = target: Serine/threonine-protein kinase Nek6 (Homo sapiens) (UniProt Q9HC98); conditions: at 0.1 µM
# Chain of Serine/threonine-protein kinase Nek6 (Homo sapiens) (Q9HC98 whole entry): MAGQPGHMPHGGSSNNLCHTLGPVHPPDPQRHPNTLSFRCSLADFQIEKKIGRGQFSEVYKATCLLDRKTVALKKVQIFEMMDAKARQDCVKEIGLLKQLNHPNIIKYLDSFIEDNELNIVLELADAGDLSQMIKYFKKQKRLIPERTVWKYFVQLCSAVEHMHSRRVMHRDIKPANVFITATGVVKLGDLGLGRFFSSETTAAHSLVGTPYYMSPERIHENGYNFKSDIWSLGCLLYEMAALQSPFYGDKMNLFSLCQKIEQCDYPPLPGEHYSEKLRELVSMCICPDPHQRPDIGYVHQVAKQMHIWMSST
# [7] = target: Serine/threonine-protein kinase Nek6 (Homo sapiens) (UniProt Q9HC98); conditions: at 1 µM
# [8] = target: Serine/threonine-protein kinase Nek7 (Homo sapiens) (UniProt Q8TDX7); conditions: at 0.1 µM
# Chain of Serine/threonine-protein kinase Nek7 (Homo sapiens) (Q8TDX7 whole entry, looked up): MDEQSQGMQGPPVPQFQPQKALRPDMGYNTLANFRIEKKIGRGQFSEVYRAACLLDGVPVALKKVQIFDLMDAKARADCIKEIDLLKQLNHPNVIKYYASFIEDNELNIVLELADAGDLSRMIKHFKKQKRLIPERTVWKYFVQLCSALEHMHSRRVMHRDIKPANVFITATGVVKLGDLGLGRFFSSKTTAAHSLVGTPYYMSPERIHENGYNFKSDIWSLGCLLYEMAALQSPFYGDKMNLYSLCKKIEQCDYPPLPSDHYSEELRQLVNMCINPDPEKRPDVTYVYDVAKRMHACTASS
# [9] = target: Serine/threonine-protein kinase Nek7 (Homo sapiens) (UniProt Q8TDX7); conditions: at 1 µM
# [10] = target: T4, Serine/threonine-protein kinase Nek9 (Homo sapiens) (UniProt Q8TD19); conditions: at 0.1 µM
# T4 sequence (whole entry): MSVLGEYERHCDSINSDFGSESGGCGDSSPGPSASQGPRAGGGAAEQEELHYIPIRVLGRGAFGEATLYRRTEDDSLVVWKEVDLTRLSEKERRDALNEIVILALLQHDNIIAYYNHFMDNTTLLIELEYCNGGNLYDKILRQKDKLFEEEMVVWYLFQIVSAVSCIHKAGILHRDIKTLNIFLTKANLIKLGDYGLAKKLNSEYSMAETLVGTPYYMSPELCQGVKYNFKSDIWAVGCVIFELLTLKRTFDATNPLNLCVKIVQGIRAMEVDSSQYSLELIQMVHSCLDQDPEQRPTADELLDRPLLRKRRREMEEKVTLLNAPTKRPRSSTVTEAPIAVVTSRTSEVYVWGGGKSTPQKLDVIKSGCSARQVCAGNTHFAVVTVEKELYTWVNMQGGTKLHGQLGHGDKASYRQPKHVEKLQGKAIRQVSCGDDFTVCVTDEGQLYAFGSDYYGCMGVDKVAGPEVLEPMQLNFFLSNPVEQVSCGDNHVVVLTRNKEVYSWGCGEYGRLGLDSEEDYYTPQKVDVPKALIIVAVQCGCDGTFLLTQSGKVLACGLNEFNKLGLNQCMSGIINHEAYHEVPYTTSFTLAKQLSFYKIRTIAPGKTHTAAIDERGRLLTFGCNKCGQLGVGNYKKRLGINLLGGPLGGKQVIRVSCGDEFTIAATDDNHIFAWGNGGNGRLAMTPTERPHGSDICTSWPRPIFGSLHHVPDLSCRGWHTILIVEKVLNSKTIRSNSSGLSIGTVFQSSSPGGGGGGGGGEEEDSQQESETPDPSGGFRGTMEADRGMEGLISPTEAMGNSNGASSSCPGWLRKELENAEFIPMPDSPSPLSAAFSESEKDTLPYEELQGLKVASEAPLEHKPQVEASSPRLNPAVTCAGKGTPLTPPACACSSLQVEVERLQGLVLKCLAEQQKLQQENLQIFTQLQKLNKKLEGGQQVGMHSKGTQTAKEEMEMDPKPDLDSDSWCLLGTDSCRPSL
# [11] = target: T4, Serine/threonine-protein kinase Nek9 (Homo sapiens); conditions: at 1 µM
# [12] = target: Serine/threonine-protein kinase PLK1 (Homo sapiens) (UniProt P53350); conditions: at 0.1 µM
# Chain of Serine/threonine-protein kinase PLK1 (Homo sapiens) (P53350 whole entry): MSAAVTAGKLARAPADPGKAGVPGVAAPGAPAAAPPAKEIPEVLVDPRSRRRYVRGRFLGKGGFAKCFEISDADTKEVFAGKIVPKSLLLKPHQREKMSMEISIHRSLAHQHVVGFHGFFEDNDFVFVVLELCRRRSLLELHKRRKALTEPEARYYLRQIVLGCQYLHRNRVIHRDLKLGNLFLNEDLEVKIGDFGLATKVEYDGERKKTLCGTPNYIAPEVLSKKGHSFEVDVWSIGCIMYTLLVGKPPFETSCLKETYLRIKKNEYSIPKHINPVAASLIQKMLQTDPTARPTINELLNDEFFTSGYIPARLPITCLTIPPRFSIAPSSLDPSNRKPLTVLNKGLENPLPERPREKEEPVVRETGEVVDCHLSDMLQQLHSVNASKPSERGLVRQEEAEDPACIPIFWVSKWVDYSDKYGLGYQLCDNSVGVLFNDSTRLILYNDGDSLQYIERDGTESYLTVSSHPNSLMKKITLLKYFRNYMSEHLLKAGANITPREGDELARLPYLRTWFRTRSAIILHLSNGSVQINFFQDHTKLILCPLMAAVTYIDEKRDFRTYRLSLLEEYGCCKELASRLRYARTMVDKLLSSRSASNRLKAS
# [13] = target: Serine/threonine-protein kinase PLK1 (Homo sapiens) (UniProt P53350); conditions: at 1 µM
# [14] = target: T5, Dual specificity protein kinase TTK (Homo sapiens) (UniProt P33981); conditions: at 0.1 µM
# T5 sequence (whole entry): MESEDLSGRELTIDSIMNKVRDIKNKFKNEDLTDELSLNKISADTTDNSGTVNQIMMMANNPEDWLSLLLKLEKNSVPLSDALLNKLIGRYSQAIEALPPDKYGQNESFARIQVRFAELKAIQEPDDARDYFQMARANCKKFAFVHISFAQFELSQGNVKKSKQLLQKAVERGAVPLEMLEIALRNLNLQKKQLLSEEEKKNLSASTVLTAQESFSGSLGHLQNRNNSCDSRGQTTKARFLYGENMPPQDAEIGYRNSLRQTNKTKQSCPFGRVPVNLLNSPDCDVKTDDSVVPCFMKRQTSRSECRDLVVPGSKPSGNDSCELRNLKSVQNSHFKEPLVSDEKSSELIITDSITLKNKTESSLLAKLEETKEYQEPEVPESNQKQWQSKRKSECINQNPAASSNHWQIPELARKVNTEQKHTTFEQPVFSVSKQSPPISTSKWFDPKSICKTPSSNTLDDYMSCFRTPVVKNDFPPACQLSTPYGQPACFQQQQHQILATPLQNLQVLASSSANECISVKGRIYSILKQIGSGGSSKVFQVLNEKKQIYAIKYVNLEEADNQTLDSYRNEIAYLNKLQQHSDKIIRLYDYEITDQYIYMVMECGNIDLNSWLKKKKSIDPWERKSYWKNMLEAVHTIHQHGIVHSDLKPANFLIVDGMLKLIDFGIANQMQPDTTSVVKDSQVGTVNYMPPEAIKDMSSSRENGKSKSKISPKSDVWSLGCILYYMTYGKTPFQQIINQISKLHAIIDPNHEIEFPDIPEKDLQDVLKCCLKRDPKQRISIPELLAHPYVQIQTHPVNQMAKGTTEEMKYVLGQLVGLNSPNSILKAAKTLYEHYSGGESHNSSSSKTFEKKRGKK
# [15] = test system: T6, Receptor-type tyrosine-protein kinase FLT3 (Homo sapiens), P36888 [D835Y]; conditions: at 1 µM
# T6 sequence (whole entry): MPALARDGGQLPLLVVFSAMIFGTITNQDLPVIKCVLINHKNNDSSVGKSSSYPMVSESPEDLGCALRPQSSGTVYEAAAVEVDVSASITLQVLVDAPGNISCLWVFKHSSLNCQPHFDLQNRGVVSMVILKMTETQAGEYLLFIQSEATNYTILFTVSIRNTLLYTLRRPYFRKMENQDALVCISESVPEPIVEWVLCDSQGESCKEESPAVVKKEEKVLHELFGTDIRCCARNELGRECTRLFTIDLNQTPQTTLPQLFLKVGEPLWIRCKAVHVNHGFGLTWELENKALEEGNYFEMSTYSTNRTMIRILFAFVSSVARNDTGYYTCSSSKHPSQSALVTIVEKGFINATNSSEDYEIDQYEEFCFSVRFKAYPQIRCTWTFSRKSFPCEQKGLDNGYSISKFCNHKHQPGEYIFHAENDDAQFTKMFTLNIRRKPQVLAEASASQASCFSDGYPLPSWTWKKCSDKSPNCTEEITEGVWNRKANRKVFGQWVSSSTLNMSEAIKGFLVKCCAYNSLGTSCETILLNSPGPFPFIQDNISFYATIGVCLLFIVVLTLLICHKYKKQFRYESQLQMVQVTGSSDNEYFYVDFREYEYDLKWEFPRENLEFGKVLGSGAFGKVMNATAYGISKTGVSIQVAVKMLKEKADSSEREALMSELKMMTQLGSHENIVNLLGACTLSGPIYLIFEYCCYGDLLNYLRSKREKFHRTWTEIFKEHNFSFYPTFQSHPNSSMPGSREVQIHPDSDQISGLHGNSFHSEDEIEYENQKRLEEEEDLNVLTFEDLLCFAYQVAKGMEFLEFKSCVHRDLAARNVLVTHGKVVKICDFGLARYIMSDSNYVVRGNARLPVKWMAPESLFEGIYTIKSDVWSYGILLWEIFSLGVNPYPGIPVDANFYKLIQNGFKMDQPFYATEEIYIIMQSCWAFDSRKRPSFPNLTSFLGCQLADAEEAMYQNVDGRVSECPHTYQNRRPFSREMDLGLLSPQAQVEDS
# [16] = target: Vascular endothelial growth factor receptor 3 (Homo sapiens) (UniProt P35916); conditions: at 0.1 µM
# Chain of Vascular endothelial growth factor receptor 3 (Homo sapiens) (P35916 whole entry): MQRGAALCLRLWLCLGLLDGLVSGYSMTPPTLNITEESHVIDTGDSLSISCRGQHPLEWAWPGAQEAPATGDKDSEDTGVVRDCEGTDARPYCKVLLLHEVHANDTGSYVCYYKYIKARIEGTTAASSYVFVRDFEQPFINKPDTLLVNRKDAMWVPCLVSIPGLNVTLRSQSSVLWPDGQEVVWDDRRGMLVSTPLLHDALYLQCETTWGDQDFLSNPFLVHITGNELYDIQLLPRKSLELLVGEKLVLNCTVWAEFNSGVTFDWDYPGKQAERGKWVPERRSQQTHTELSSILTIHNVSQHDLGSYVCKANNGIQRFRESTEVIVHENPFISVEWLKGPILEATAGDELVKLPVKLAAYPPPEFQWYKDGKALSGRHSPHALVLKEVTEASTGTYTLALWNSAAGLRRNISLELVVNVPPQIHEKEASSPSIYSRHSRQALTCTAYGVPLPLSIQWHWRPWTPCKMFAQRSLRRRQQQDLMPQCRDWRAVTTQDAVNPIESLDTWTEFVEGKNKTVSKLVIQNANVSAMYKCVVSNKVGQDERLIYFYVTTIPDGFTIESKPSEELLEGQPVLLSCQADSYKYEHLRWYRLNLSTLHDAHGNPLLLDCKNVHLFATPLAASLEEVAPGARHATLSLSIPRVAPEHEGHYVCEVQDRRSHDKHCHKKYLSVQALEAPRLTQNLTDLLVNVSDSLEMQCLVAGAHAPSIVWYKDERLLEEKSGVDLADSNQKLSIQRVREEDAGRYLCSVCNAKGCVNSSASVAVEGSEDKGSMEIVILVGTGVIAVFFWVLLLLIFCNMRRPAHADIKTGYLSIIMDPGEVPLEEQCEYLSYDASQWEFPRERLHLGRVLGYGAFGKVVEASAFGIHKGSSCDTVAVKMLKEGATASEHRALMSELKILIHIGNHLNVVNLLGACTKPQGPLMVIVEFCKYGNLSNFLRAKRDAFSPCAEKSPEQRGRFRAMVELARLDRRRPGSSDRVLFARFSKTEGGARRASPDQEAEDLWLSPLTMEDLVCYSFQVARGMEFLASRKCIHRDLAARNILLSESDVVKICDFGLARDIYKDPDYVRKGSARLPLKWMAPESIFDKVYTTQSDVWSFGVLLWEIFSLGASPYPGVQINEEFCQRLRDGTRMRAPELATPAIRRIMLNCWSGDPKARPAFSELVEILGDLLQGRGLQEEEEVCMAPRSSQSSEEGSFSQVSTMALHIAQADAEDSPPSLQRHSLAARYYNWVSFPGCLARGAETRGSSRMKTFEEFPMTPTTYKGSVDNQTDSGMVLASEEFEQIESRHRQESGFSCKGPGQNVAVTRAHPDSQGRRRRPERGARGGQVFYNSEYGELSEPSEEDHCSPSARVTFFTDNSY
# [17] = target: Vascular endothelial growth factor receptor 3 (Homo sapiens) (UniProt P35916); conditions: at 1 µM
# [18] = target: Macrophage colony-stimulating factor 1 receptor (Homo sapiens) (UniProt P07333); conditions: at 0.1 µM
# Chain of Macrophage colony-stimulating factor 1 receptor (Homo sapiens) (P07333 whole entry): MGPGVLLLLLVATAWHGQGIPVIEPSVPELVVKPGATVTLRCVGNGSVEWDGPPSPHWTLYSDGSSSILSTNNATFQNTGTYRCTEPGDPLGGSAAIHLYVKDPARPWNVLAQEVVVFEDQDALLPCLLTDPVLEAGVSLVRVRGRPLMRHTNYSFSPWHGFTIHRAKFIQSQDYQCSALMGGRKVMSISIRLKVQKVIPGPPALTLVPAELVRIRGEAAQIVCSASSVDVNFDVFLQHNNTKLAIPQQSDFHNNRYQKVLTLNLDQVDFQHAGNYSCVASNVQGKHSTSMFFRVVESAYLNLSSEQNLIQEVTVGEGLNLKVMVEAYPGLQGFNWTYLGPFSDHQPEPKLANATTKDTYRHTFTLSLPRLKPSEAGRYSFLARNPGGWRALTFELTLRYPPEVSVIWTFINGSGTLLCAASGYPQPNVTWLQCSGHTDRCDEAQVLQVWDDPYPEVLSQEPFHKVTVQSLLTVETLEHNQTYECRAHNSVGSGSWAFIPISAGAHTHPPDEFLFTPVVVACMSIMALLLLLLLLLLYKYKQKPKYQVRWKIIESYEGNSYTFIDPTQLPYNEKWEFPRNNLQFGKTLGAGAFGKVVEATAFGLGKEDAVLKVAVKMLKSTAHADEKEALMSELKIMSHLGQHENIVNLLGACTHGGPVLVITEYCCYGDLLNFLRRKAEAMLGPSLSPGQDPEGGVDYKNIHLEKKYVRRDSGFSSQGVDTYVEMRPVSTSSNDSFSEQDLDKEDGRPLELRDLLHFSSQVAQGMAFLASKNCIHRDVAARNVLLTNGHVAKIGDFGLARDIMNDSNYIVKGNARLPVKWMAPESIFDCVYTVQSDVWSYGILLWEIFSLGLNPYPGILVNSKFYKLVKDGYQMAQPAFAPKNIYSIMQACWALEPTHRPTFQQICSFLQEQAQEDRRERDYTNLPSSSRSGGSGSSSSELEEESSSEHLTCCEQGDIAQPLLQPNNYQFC
# [19] = target: Macrophage colony-stimulating factor 1 receptor (Homo sapiens) (UniProt P07333); conditions: at 1 µM
# [20] = target: Tyrosine-protein kinase Fyn (Homo sapiens) (UniProt P06241); conditions: at 0.1 µM
# Chain of Tyrosine-protein kinase Fyn (Homo sapiens) (P06241 2-537 limits assumed): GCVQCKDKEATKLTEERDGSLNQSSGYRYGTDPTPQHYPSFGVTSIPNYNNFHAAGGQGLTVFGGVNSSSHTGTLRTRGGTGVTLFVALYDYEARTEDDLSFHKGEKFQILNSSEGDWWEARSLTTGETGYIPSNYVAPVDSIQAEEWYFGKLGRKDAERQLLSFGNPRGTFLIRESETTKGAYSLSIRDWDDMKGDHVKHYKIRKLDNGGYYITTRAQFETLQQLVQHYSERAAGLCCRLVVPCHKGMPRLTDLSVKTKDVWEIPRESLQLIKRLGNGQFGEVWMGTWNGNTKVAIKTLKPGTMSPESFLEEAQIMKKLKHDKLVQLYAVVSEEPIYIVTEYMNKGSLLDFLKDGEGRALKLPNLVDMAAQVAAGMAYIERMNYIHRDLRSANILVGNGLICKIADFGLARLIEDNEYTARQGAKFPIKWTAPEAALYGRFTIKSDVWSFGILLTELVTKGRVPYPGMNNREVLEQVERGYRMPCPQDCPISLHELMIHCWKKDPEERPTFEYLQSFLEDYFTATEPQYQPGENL
SMILES,inhibition [1] [%],inhibition [2] [%],inhibition [3] [%],inhibition [4] [%],inhibition [5] [%],inhibition [6] [%],inhibition [7] [%],inhibition [8] [%],inhibition [9] [%],inhibition [10] [%],inhibition [11] [%],inhibition [12] [%],inhibition [13] [%],inhibition [14] [%],inhibition [15] [%],inhibition [16] [%],inhibition [17] [%],inhibition [18] [%],inhibition [19] [%],inhibition [20] [%]
CS(=O)(=O)CCNCc1cc(-c2cc3c(Nc4ccc(OCc5cccc(F)c5)c(Cl)c4)ncnc3s2)cs1,4.64,3.08,5.81,6.26,6.31,1.2,3.03,4.02,8.5,9.93,8.5,6.1,8.12,9.23,5.05,1.58,-1.31,7.21,7.82,0.55
CCC(=O)Nc1ccc(C)c(-c2ccc(C(=O)NCC3CC3)cc2)c1,4.21,2.34,2.64,4.55,0.77,2.45,0.12,3.13,8.32,8.46,10.2,5.02,4.61,8.14,3.02,3.63,-1.74,-2.39,2.95,1.58
NC(=O)c1ccc(Oc2nccc(-c3c(-c4ccc(F)cc4)ncn3C3CCNCC3)n2)cc1,7.38,4.02,5.01,6.78,5.63,1.6,1.67,3.46,9.69,6.05,4.67,5.93,9.34,8.68,1.08,7.32,4.57,5.61,6.15,2.66
